Among all 85,000 compounds or so, about 440 (0.52%) showed an effect of 50% or more. The sample as a whole holds a higher share of strong results than the screen did.
Assay: In vitro enzyme assay to detect hydrolysis of chlorophenol red-beta-D-[…] directly proportional to the number of Toxoplasma stably expressing beta-galactosidase
Format: functional, organism-based, Toxoplasma gondii
Design: scale not given: in the data most compounds retested in dose-response had high values

SMILES	Percent Effect (50 µM)	Percent Effect (10 µM)
CC(C)CNc1cc(-c2c[nH]nc2C2CCN(C(=O)C3CC3)C2)ccn1 (stereo not given)	–	86.59%
Cc1ccc(CN(CCCn2ccnc2)Cc2ccccc2O)s1.O=C(O)CC(O)(CC(=O)O)C(=O)O	–	-8.716%
CC(=O)NCc1ccc(C(C)=O)s1	3.848%	–
CCNC(=O)c1cc2ccccc2n1C	-19.31%	–
Cc1[nH]/c(=N\C(=O)c2csc(NCC(C)C)n2)sc1C	–	92.95%
CC1CCC(N(C)C(=O)Cn2cccn2)CC1 (stereo not given)	-1.84%	–
CC(C)Cn1cc(NC(=O)N2CCC(O)C2)cn1 (stereo not given)	99.23%	–
Cc1nn(C)c2c(=O)n(C)c(NCC3CCCO3)nc12 (stereo not given)	–	10.39%
Nc1nnc(SCc2cn3ccccc3n2)s1	-6.062%	–
Cc1noc(C)c1COC1CCNC1 (stereo not given)	7.368%	–
CNS(=O)(=O)N1CCc2ccccc2C1	30.15%	–
CCOc1ncccc1C(=O)N1CCCN(CC)CC1	8.353%	–
CNC(=O)NC(=O)CSc1ccccc1F	-1.003%	–
CCc1ccc(CN(CCCn2ccnc2)Cc2ccc(C)s2)o1.O=C(O)CC(O)(CC(=O)O)C(=O)O	–	5.317%
Cc1nnc(NC(=O)N(CCO)C2CC2)s1	-4.304%	–
CCn1cc(N2Cc3nc(N)ncc3C2=O)cn1	–	10.4%
COc1ccccc1CC1CCCN(C(=O)c2cc[nH]n2)C1 (stereo not given)	–	4.307%
Cc1cc(F)ccc1NC(=O)NCC1(O)CCNC1 (stereo not given)	-14.34%	–
Cc1nc2cc(C3CCN(Cc4ccccc4F)C3)nn2c(O)c1C (stereo not given)	–	15.76%
CCC(C)Oc1ccc(CNCCc2c[nH]cn2)cc1Cl (stereo not given)	–	81.15%

Reference: ChEMBL document CHEMBL3988442, “University of Dundee, Small-Polar-MMV Screening Library” (2021)
